# Measured values taken from PubChem BioAssay (EPA / NIEHS).
# Activity calls are given as the source filed them. The calls were made as follows: active = hit-call score of the fitted dose curve at least 0.9, where 1 is the maximum; inactive = score below 0.9.
# Assay: CEETOX_H295R_CORTIC: CeeTox H295R High-throughput Steroidogenesis Assay for Corticosterone (CORTIC) (AID 2283437);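 also: corticosterone secreted into medium quantified by mass spectrometry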
# Settings: actives raise or lower the signal
# Procedure: CEETOX_H295R is a cell-based, multiplexed-readout assay that uses H295R, a human adrenal gland cell line, with measurements taken at 48 hours after chemical dosing in a 96-well plate.CEETOX_H295R_CORTIC is one of 23 assay component(s) measured or calculated from the CEETOX_H295R assay. It is designed to make measurements of hormone induction, a form of inducible reporter, as detected with absorbance signals by HPLC-MS-MS technology.Data from the assay component CEETOX_H295R_CORTIC was analyzed into 1 assay endpoint. This assay endpoint, CEETOX_H295R_CORTIC, was analyzed with bidirectional fitting relative to DMSO as the negative control and baseline of activity. Using a type of inducible reporter, gain or loss-of-signal activity using HPLC-MS-MS was used to understand synthesis of Corticosterone in H295R cell line at 48hr of chemical exposure. To generalize the intended target to other relatable targets, this assay endpoint is annotated to the steroid hormone intended target family, where the subfamily is glucocorticoids.
# Cell culture and media preparation procedures were conducted in accordance with OECD Test No. 456 guidelines, with minor modifications. H295R cells (ATCC CRL-2128) were expanded for 5 passages and frozen in batches in liquid nitrogen. Prior to the steroidogenesis assay, H295R cells were thawed and passed at least 4 times. The maximum passage was 10. Cells were maintained in a 1:1 mixture of DMEM/F12 supplemented with 5ml/L ITS+ Premix (BD Bioscience) and 12.5 ml/L Nu-Serum (BD Bioscience). After seeding cells into 96-well plates at 50-60% confluency, cells were allowed to adhere overnight. Prior to chemical testing, culture medium was replaced with 175 uL medium containing 10 uM forskolin to stimulate steroidogenesis for 48 hours. Following prestimulation, forskolin medium was replaced with medium containing test chemical solubilized in DMSO (ensuring a final concentration of 0.1% DMSO). Test chemicals were incubated for 48 hours, then the medium was removed and split into 2 vials containing approximately 75uL each, and stored at -80 C prior to hormone analysis. For steroid quantification, media samples were shipped to OpAns, LLC (Durham, NC) on dry ice, and samples were thawed to room temperature prior to liquid-liquid extraction. Steroid hormones were extracted from media samples using methyl tertbutyl ether (MTBE). An extra derivatization with dansyl chloride was included for estrogen (estrone and estradiol) detection only. Steroid hormones were separated by HPLC, eluted using a reverse phase C18 gradient with electrospray positive ionization, followed by quantification by tandem mass spectrometry (MS/MS). Data were acquired on a MassHunter Workstation Acquisition version B03.01 (Agilent Technologies, Inc.) and processed using MassHunter Quantitative Analysis for QQQ. Accuracy was determined for each hormone analyte from 3 standards to determine upper and lower limits of quantification (ULOQ and LLOQ, respectively) using a 7-point standard curve. Precision and accuracy of the extraction and quantification methods were calculated as the percent relative standard deviation (%RSD) of the spiked standards and percent spiked standard recovered, respectively. […] Test medium was removed following chemical exposure, and cell viability was evaluated in the same wells by MTT. MTT procedures were as follows: after removal of test medium, 500 uL of 0.5 mg/ml of 3-[4,5-dimethylthiazol-2-y]2,5-diphenyltetrazoliumbromide solution was added to the cells. Following a 4-hour incubation at 37 C and 5% CO2 to allow formazan-crystal formation, the MTT solution was removed and blue formazan salt crystals were solubilized using 500uL anhydrous isopropanol with shaking for 20 minutes. Absorbance was read at 570 and 650nm using a Packard Fusion microplate reader. Background correction of absorbance units was used to determine percent change relative to controls. […]
SMILES,outcome,AC50
CCCCc1nc2cccnc2n1Cc1ccc(-c2ccccc2-c2nnn[nH]2)cc1,inactive,–
CC(C)(O)c1ccc(CNC(=O)c2cccnc2Oc2ccc(F)cc2)cc1,inactive,–
CC(=O)[C@@]1(O)CC[C@H]2[C@@H]3CCC4=CC(=O)CC[C@]4(C)[C@H]3CC[C@@]21C,inactive,–
O=C(O)CN(CC(=O)O)CC(=O)O,inactive,–
COc1ccc(C(=O)Nc2nc3ccccc3c(NCc3ccccc3)c2C#N)cc1,–,3.33 µM (active)
Cc1cc(Cc2ccc(N)c(C)c2)ccc1N,–,0.458 µM (active)
O=C(Oc1ccccc1)c1cccc(C(=O)Oc2ccccc2)c1,–,72.7 µM (active)
Nc1nc(Cl)nc2c1ncn2[C@H]1C[C@H](O)[C@@H](CO)O1,–,5.64 µM (active)
Oc1ccc(O)cc1,inactive,–
CC1=C(C)S(=O)(=O)CCS1(=O)=O,inactive,–
CN(C)C(=O)NC1(c2ccccc2)CCN(CCC[C@]2(c3ccc(Cl)c(Cl)c3)CCCN(C(=O)c3ccccc3)C2)CC1,inactive,–
Oc1ccccc1O,inactive,–
CCN(CC)CCOc1ccc(C(=C(Cl)c2ccccc2)c2ccccc2)cc1,–,0.039 µM (active)
O=C1NC(=O)C(c2ccccc2)(c2ccccc2)N1,–,10.4 µM (active)
S=c1[nH]c2ccccc2s1,inactive,–
CCCCCCCCCC[N+](C)(C)[O-],inactive,–
O=C1c2c(O)cccc2Cc2cccc(O)c21,inactive,–
